Data as given in the supplement of paper PMC11732987, “Enantioselective OTUD7B fragment discovery through chemoproteomics screening and high-throughput optimisation” (Communications Chemistry, 2025).

Tests used:
Experiment in all cases: log2 ratio of Biotin-Ahx-Ub-VS probe labelling (fragment/DMSO); higher = less target engagement (more negative = stronger competition), active = hit call of the paper (q ≤ 0.05, log2 ratio ≤ -1)
Conditions in all cases: compound concentration: 200 uM; treatment time: 3 h
USP42 = biological target: T1, USP42 (UniProt Q9H9J4)
T1 sequence (whole entry): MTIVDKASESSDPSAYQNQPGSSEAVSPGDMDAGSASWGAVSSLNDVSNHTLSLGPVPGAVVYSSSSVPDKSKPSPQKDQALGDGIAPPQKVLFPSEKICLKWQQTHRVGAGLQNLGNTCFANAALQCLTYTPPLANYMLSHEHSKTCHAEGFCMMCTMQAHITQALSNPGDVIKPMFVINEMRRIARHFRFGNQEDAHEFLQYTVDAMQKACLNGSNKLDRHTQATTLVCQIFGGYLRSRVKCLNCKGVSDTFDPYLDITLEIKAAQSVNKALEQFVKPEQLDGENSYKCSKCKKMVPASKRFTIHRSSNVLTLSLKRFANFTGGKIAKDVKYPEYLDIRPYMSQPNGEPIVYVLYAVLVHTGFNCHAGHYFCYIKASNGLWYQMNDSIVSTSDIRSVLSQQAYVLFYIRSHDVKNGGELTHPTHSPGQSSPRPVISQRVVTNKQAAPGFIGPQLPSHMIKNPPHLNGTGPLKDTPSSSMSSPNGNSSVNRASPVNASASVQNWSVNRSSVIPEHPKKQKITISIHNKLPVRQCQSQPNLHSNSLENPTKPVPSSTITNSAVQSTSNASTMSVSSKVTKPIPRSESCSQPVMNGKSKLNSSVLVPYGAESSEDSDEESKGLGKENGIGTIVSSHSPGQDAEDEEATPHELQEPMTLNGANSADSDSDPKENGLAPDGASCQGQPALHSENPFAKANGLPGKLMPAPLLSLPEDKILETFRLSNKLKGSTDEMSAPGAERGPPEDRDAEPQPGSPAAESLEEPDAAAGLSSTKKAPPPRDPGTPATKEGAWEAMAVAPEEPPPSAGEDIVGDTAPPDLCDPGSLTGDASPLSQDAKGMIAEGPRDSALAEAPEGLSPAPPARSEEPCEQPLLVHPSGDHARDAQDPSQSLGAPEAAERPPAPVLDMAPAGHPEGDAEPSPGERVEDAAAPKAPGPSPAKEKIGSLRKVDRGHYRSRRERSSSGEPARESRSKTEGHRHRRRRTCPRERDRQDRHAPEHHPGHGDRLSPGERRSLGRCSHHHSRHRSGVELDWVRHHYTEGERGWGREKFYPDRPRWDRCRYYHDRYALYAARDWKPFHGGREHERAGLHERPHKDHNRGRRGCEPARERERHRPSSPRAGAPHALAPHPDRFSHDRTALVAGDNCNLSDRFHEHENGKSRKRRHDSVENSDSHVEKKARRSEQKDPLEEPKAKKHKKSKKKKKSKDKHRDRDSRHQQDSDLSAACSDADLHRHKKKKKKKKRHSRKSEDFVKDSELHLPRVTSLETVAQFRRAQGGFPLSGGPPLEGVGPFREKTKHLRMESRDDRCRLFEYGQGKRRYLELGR
How it was run: (§1)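 HEK293T lysate (495 µg per sample, in Tris/CHAPS/IGEPAL buffer with protease inhibitors) was treated in triplicate with fragment at 200 µM or with DMSO for 3 h. It was then treated with Biotin-Ahx-Ub-VS (0.5 µM final) for 1 h. Labelled DUBs were NeutrAvidin-enriched, digested with LysC and trypsin, and run by diaPASEF LC-MS/MS. Spectronaut label-free quantities were global-median-normalised. Values are average log2 ratios fragment/DMSO by unpaired t-test, using proteins with ≥2 unique peptides.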

USP46 = USP46 (UniProt P62068)
Sequence of USP46 (P62068 whole entry): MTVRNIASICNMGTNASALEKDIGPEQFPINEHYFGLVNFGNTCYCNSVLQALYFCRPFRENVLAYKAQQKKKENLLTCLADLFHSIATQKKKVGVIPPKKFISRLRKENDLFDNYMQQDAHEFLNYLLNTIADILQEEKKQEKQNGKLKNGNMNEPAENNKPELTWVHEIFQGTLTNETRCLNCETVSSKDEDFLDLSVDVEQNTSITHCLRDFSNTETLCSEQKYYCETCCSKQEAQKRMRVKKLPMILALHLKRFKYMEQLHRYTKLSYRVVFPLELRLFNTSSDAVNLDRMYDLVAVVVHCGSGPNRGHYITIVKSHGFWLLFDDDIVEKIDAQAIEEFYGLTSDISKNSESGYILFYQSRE
How it was run: as §1

USP47 = biological target: T2, USP47 (UniProt Q96K76)
T2 sequence (whole entry): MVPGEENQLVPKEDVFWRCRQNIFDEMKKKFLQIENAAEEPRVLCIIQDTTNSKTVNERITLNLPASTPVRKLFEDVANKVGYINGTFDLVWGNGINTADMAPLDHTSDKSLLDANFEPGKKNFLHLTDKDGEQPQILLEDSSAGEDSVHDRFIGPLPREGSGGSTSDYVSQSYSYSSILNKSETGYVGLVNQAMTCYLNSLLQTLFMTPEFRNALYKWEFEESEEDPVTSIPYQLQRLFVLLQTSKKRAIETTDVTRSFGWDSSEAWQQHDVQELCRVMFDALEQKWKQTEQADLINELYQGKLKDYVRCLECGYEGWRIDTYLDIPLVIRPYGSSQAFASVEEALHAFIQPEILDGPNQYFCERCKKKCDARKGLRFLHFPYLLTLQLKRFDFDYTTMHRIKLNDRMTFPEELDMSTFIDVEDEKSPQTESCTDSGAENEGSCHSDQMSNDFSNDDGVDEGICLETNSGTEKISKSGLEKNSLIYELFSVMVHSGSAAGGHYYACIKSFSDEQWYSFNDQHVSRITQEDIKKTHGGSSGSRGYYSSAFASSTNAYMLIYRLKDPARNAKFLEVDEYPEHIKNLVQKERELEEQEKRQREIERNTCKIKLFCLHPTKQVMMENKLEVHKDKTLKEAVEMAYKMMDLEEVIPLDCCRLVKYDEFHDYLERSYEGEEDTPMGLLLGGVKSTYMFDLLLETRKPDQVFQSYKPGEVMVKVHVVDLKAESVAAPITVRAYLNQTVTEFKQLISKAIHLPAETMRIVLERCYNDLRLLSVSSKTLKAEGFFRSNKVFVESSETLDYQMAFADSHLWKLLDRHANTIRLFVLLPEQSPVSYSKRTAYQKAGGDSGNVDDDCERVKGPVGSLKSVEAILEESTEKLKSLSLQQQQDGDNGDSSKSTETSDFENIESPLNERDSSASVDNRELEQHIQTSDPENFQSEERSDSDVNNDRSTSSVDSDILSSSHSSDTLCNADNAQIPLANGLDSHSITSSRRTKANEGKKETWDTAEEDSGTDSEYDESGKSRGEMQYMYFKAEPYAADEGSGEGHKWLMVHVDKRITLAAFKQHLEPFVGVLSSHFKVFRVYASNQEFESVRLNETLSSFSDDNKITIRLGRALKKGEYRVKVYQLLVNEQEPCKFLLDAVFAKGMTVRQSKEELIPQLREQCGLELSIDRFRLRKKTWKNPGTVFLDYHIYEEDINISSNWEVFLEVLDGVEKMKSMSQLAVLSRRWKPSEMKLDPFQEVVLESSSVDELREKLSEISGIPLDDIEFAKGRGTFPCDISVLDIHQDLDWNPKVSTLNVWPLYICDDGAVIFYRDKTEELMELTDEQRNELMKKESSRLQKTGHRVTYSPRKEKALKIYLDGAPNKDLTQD
How it was run: as §1

USP48 = biological target: T3, USP48 (UniProt Q86UV5)
T3 sequence (whole entry): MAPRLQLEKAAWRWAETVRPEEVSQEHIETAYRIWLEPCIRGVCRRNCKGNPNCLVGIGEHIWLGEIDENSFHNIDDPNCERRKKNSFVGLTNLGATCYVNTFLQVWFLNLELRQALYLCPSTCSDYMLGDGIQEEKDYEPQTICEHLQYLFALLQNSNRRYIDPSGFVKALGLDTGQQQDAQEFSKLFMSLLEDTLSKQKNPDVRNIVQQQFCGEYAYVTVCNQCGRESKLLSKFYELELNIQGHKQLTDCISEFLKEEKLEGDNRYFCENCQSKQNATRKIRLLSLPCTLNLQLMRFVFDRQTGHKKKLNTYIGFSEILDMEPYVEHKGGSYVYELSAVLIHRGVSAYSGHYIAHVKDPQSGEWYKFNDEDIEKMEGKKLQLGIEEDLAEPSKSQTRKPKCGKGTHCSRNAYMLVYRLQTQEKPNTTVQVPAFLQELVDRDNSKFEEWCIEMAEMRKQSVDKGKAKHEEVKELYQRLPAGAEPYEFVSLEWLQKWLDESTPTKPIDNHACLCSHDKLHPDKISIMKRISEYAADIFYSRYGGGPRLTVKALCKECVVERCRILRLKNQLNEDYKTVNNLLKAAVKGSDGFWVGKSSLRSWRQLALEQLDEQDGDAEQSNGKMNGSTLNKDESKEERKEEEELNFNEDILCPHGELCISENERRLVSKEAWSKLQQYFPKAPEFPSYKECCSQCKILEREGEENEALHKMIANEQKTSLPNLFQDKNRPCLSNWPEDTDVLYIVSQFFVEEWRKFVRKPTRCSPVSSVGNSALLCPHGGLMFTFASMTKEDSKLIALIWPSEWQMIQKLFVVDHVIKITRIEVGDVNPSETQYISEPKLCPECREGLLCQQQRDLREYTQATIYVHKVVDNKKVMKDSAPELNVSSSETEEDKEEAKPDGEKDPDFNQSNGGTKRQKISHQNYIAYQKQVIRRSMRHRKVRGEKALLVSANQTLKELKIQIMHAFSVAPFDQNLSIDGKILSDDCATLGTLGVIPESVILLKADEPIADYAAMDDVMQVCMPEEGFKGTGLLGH
How it was run: as §1

USP5 = biological target: T4, USP5 (UniProt P45974)
T4 sequence (whole entry): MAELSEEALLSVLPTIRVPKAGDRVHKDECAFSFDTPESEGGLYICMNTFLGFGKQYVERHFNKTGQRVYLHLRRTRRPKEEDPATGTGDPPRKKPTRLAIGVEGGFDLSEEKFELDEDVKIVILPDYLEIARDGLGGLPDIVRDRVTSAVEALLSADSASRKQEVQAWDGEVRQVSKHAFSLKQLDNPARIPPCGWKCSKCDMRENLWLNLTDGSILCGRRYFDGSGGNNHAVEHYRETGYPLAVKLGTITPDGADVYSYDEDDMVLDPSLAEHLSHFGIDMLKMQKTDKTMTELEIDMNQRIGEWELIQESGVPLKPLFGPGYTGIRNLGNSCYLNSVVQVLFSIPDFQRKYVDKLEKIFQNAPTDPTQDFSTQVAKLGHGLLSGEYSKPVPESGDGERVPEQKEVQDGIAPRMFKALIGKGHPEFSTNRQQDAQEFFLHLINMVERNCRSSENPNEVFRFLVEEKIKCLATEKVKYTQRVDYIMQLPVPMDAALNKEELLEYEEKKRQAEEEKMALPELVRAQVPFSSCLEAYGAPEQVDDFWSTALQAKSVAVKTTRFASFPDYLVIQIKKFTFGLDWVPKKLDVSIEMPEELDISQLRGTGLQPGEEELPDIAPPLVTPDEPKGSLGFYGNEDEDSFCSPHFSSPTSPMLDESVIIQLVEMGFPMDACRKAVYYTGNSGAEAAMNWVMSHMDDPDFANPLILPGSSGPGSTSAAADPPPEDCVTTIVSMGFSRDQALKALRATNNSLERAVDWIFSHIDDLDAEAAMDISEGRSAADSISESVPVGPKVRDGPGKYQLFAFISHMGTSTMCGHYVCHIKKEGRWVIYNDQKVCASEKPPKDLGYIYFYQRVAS
How it was run: as §1

USP54 = USP54 (UniProt Q70EL1)
Sequence of USP54 (Q70EL1 whole entry): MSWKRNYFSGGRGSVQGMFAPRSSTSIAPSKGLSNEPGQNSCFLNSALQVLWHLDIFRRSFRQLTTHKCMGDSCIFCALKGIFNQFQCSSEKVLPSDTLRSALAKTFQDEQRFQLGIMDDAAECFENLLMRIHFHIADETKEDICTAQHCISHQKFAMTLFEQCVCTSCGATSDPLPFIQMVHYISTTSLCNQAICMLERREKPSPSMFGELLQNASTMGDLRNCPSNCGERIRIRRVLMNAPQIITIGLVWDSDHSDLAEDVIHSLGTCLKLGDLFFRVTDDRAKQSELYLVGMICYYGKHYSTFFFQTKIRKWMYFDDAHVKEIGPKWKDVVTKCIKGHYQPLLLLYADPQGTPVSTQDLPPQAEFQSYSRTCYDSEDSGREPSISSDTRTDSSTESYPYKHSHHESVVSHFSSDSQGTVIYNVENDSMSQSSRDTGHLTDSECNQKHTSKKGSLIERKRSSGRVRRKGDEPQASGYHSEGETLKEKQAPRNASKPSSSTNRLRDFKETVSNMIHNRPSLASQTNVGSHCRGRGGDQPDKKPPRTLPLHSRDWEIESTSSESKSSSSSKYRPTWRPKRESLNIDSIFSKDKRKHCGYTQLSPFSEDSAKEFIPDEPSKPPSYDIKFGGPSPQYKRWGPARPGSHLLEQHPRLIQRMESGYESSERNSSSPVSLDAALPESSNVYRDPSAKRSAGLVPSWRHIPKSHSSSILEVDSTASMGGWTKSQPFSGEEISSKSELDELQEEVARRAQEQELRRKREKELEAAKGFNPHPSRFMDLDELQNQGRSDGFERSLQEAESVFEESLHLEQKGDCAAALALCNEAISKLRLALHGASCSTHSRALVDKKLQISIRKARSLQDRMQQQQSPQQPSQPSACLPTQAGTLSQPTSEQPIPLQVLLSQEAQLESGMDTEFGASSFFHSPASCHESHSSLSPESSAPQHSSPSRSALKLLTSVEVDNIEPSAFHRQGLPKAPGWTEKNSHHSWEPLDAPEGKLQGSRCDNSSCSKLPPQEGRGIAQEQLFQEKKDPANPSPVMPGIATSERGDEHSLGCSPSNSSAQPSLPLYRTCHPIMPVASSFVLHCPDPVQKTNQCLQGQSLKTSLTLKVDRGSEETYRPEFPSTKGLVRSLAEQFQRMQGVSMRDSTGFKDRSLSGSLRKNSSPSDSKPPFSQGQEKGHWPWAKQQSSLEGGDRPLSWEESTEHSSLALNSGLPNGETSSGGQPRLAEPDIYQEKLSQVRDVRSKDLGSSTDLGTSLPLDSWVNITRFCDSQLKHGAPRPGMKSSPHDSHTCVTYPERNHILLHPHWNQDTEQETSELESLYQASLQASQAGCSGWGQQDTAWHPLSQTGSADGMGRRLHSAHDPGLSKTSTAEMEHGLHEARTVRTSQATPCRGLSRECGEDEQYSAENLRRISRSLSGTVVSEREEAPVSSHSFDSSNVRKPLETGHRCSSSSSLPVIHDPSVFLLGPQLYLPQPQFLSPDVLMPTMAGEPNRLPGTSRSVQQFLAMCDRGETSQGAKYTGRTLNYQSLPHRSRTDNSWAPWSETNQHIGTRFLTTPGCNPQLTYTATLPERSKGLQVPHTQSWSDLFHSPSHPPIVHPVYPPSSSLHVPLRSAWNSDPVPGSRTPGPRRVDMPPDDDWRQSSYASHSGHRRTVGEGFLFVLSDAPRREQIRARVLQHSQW
How it was run: as §1

USP7 = USP7 (UniProt Q93009)
Sequence of USP7 (Q93009 whole entry, looked up): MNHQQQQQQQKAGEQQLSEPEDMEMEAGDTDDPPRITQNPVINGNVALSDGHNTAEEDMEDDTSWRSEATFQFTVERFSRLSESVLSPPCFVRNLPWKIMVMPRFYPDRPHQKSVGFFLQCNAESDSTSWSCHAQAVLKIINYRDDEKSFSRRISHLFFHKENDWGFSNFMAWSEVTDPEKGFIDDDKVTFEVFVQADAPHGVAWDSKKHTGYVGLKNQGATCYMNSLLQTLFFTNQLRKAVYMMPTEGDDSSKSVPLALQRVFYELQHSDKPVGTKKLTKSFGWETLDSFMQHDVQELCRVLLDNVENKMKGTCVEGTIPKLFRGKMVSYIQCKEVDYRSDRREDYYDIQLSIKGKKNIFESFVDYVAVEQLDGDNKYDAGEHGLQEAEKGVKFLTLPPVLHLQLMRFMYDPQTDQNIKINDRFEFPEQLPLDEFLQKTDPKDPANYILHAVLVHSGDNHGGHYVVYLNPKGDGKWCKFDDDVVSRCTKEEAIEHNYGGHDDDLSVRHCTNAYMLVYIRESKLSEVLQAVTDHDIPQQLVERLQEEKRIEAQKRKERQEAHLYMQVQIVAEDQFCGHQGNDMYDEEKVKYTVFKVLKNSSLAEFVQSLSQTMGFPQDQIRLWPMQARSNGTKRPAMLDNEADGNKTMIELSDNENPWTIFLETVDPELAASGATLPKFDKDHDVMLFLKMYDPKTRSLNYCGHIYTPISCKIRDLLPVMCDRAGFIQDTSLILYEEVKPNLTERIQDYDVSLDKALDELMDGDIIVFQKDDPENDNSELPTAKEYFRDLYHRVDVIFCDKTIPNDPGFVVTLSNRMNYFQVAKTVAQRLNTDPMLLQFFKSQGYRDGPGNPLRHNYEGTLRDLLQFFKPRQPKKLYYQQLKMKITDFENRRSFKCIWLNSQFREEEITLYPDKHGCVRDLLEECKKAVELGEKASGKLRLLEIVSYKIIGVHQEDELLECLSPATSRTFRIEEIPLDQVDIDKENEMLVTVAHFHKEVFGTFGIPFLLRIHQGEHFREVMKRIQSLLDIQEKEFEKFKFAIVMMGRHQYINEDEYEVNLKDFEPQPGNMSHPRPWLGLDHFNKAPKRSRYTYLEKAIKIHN
How it was run: as §1

USP8 = biological target: T5, USP8 (UniProt P40818)
T5 sequence (whole entry): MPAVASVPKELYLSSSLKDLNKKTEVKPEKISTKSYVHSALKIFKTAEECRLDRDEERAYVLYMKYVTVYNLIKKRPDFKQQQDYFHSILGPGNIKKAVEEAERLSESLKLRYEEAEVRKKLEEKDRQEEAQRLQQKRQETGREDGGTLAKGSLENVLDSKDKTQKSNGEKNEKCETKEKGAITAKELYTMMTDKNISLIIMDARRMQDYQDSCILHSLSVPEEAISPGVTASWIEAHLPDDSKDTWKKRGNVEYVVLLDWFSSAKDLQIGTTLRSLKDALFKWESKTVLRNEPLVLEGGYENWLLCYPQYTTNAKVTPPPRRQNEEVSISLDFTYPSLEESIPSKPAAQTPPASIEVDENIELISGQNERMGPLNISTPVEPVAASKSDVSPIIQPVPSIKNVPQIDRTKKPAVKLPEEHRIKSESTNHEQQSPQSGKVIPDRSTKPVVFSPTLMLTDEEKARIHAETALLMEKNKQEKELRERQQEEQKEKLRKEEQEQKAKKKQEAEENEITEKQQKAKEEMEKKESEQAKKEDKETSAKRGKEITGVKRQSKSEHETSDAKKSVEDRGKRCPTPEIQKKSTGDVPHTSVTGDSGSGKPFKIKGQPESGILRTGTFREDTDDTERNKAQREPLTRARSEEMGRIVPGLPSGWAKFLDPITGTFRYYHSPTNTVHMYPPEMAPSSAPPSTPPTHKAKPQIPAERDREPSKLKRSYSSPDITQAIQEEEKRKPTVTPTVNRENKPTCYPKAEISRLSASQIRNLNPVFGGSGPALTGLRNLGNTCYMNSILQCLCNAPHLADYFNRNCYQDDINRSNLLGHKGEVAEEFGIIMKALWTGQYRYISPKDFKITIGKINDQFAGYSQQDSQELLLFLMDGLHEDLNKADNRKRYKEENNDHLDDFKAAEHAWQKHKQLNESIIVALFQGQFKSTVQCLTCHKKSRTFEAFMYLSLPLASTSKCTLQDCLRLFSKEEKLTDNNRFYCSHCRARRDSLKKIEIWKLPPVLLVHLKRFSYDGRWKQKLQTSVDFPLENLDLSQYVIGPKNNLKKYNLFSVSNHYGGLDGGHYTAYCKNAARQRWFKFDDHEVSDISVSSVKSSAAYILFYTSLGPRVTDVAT
How it was run: as §1

USP9X = USP9X (UniProt Q93008)
How it was run: as §1

UniProt O00487 = biological target: UniProt O00487
Sequence of UniProt O00487 (O00487 whole entry): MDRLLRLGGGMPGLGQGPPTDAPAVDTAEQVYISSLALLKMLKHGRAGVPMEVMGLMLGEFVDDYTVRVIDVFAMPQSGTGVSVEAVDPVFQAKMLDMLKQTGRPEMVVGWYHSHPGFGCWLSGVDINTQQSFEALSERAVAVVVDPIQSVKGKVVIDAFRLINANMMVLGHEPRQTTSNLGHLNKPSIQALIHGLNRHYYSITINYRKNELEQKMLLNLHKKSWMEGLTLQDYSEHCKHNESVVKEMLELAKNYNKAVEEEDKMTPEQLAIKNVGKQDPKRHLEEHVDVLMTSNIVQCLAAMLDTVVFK
How it was run: as §1

Measured: log2 ratio of Biotin-Ahx-Ub-VS probe labelling

O=C(CCl)NCc1ccc(Cl)cc1
inactive: USP42 0.175 | USP46 -0.0156 | USP47 -0.0592 | USP48 0.107 | USP5 -0.0207 | USP54 -0.625 | USP7 -0.206 | USP8 0.105 | USP9X 0.00725 | UniProt O00487 -0.0216
